Results on 22 compounds are retold here after PubChem BioAssay (NCATS).

Experiment [1] addresses Cellular tumor antigen p53 (Homo sapiens) (UniProt P04637). Nature of the experiment: Primary qHTS for small molecule compounds that upregulate eGFP-tagged delta133p53alpha (in N-terminal) cells. (AID 2060322).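 Note: series mostly up to about 56 µM; 0% = DMSO vehicle and 100% = reference activator; nearly all actives have a fitted effect of over 75% in size.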 Conditions: NCI-H358 eGFP-delta133p53alpha fluorescence, 24 h; activation: active compounds read high. An outline of the steps:
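NCI-H358 cells pre-induced 24 h with 10 ng/ml doxycycline to express N-terminal eGFP-delta133p53alpha, then dosed 24 h at 37C without doxycycline; fixed, Hoechst-stained, GFP intensity by laser scanning cytometry, normalized to DMSO (0%) and 57.5 uM 5-azacytidine (100%).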
Background: Quantitative high-throughput screening tests each substance at several concentrations.

In experiment [2] the target is Aldehyde dehydrogenase, mitochondrial (Homo sapiens) (UniProt P05091). Nature of the experiment: qHTS for Inhibitors of the Aldehyde Dehydrogenase Family (ALDH2) Primary screen (AID 2061308).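 Note: plate controls were vehicle for no effect and reference inhibitor for full effect; nearly all actives have a fitted effect of over 55% in size.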
For experiment [3], the target named is Retinaldehyde dehydrogenase 3 (Homo sapiens) (UniProt P47895). Nature of the experiment: qHTS for Inhibitors of the Aldehyde Dehydrogenase Family (ALDH1A3) Primary screen (AID 2061315).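 For activity change, negative = inhibition: plate controls were DMSO vehicle for no effect and reference inhibitor for full effect.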 Note: potency is the fitted concentration of half-maximal effect.

Inconclusive results are not listed. A number with no mark means an inactive call. The source made the active and inactive calls. Calls come from the whole dose curve; as a rule, active = well fitted curve in the direction sought with a large enough effect; inconclusive = small, poorly fitted or top-dose-only effect, or another doubt; inactive = no such curve, though single readings can be large; an effect the other way counts as inactive or inconclusive.

Sequence of Cellular tumor antigen p53 (Homo sapiens) (P04637 whole entry, looked up): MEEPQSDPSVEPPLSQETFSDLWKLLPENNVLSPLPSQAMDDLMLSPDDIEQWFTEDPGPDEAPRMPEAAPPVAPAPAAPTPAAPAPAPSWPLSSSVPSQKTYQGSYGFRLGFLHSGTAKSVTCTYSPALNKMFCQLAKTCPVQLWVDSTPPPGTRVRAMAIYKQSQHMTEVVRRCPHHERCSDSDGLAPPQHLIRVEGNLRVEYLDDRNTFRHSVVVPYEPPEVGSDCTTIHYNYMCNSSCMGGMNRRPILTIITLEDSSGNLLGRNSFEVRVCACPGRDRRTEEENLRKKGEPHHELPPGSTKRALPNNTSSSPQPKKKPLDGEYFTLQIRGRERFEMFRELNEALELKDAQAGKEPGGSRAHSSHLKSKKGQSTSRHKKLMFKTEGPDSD

In the case of `Cc1cccc(N2CCN(C(=O)c3cc(S(=O)(=O)N(C)C)ccc3N3CCCC3)CC2)c1C`, the activation in experiment [1] was -4.33%. The Potency result in experiment [2] and in experiment [3] was “inactive” in each case.

On to `CC(/C=C/C1(O)C(C)(C)CC(O)CC1(C)O)OC1OC(CO)C(O)C(O)C1O` (stereo unspecified), for which, in experiment [1], the activation was -5.34%. The Potency entry in experiment [2] and in experiment [3] was “inactive” throughout.

For the compound `COC(=O)[C@]1(C)CCC[C@@]2(C)[C@@H]3CC[C@@H]4C[C@@]3(CC[C@@H]21)C[C@H]4C(=O)O`, the activation in experiment [1] is -17.6%. Moreover, the Potency result in experiment [2] and in experiment [3] was “inactive” throughout.

In the case of `CC1OC(OC2C(C)OC(OC3C(OC(=O)C45CCC(C)(C)CC4C4=CCC6C7(C)CCC(OC8OC(C(=O)O)C(O)C(O)C8OC8OC(CO)C(O)C(OC9OC(C)C(O)C(O)C9O)C8O)C(C)(CO)C7CCC6(C)C4(C)CC5)OC(CO)C(O)C3O)C(O)C2O)C(O)C(O)C1O` (stereo unspecified), the activation in experiment [1] is 13.4%. In addition, the values for the activity change, negative = inhibition in experiment [2] and in experiment [3] were -1.8% [at 11.2 µM] and -5.04% [at 11.2 µM], respectively.

For the compound `CC(=O)c1cc(C(=O)N[C@@H](C)Cn2ccc(-c3ccc(C#N)c(Cl)c3)n2)[nH]n1`, in experiment [1], the activation is 18.3%. Further, the Potency entry in experiment [2] and in experiment [3] was “inactive” in each case.

For the compound `O=C(CCC1CCN(Cc2ccccc2)CC1)c1ccc2c(c1)NCCCC2`, the activation in experiment [1] was 6.33%. Moreover, the Potency result in experiment [2] and in experiment [3] was “inactive” throughout.

For the compound `COC(=O)CC[C@@H](C)[C@H]1CC[C@H]2[C@@H]3CC(=O)[C@H]4C[C@H](OC(C)=O)CC[C@]4(C)[C@H]3CC[C@]12C`, in experiment [1], the activation was -4.33%. Further, the Potency entry in experiment [2] and in experiment [3] was “inactive” in each case.

In the case of `C[C@H]1CC[C@@]2(OC1)O[C@H]1CC3C4CC=C5C[C@H](O)C[C@@H](O[C@@H]6O[C@@H](C)[C@H](O)[C@@H](O)[C@H]6O[C@@H]6O[C@@H](C)[C@H](O)[C@@H](O)[C@H]6O)[C@]5(C)C4CC[C@]3(C)[C@H]1[C@@H]2C` (stereo partly specified), the activation in experiment [1] was -13.7%. Moreover, the Potency result in experiment [2] and in experiment [3] was “inactive” each time.

As to `C=C(C(=O)OC)C1C(O)CC2(C)C(O)CCC(=O)C2C1O` (stereo unspecified), the activation in experiment [1] was -15.3%. The Potency entry in experiment [2] and in experiment [3] was “inactive” each time.

On to `CC(C(O)/C=C/C(C)(C)O)C1CCC2(C)C3C(=O)C=C4C(CCC(O)C4(C)C)C3(C)CCC12C` (stereo unspecified), for which, in experiment [1], the activation is -22.3%. The Potency result in experiment [2] and in experiment [3] was “inactive” throughout.

`COc1cccc(C)c1C(=O)O[C@@H]1C[C@H](O[C@H]2[C@H](O)C[C@H](O[C@@H]3CCC[C@H]4[C@H]3C=C[C@@H]3CCCC/C=C/[C@H]5C=C(C(=O)O)[C@@H](C)C[C@@]56OC(=O)C(=C6O)OC(=O)[C@@]34C)O[C@@H]2C)O[C@H](C)[C@H]1O`: the activation in experiment [1] was -5.34%. Further, the Potency entry in experiment [2] and in experiment [3] was “inactive” throughout.

As to `C/C=C/C=C/[C@@H]1O[C@](O)([C@H](CC)C(=O)NC/C=C/C=C(\C)[C@@H](OC)[C@@H](C)[C@@H]2O[C@H](/C=C/C=C/C=C(\C)C(=O)c3c(O)ccn(C)c3=O)[C@H](O)[C@@H]2O)[C@H](O)[C@H](O)C1(C)C`, in experiment [1], the activation is 4.58%. The Potency entry in experiment [2] and in experiment [3] was “inactive” each time.

For `C[C@]12CCC[C@](C)(C(=O)O)C1[C@@H](O)[C@@H](O)C13CC(CCC12)C(CO)(O[C@@H]1O[C@H](CO)[C@@H](O)[C@H](O)[C@H]1O)C3` (stereo partly specified), the activation in experiment [1] is -9.16%. In addition, the Potency entry in experiment [2] and in experiment [3] was “inactive” each time.

With `OC[C@H]1O[C@@H](OCc2ccccc2)[C@H](O[C@@H]2OC[C@@H](O)[C@H](O)[C@H]2O)[C@@H](O)[C@@H]1O`, in experiment [1], the activation was -14.3%. The Potency result in experiment [2] and in experiment [3] was “inactive” in each case.

With `COC(=O)C[C@@H]1C(C(=O)O)=CO[C@@H](O[C@@H]2O[C@H](CO)[C@@H](O)[C@H](O)[C@H]2O)/C1=C\COC(=O)/C=C\c1ccccc1`, in experiment [1], the activation was 26%. The Potency entry in experiment [2] and in experiment [3] was “inactive” throughout.

On to `C[C@@H]1O[C@@H](O[C@H]2[C@H](O[C@H]3[C@H](O[C@H]4CC[C@@]5(C=O)C(CC[C@]6(C)C5CC=C5C7CC(C)(C)C[C@@H](O)[C@]7(C)CC[C@]56C)C4(C)C)O[C@H](C(=O)O)[C@@H](O)[C@@H]3O)OC[C@@H](O)[C@@H]2O)[C@H](O)[C@H](O)[C@H]1O` (stereo partly specified), for which, in experiment [1], the activation was -8.93%. In addition, the Potency result in experiment [2] and in experiment [3] was “inactive” throughout.

As to `CC(C)=CCC[C@](C)(O[C@@H]1O[C@H](CO)[C@@H](O)[C@H](O)[C@H]1O)[C@H]1CC[C@]2(C)[C@@H]1[C@H](O)CC1[C@@]3(C)CC[C@H](O)C(C)(C)C3[C@@H](O[C@@H]3O[C@H](CO)[C@@H](O)[C@H](O)[C@H]3O[C@@H]3O[C@@H](C)[C@H](O)[C@@H](O)[C@H]3O)C[C@]12C` (stereo partly specified), the activation in experiment [1] was -21.4%. Besides, the Potency result in experiment [2] and in experiment [3] was “inactive” each time.

Regarding `CCN(CC)CCCCCCNc1cc(OC)cc2c(C)ccnc12`, the activation in experiment [1] was -2.86%. Moreover, the Potency entry in experiment [2] is “inactive”. The Potency in experiment [3] is 2.51 µM (active).

Turning to `CC1(C(=O)O)CCCC2(C)C3CCC4CC3(CCC12)CC4C(=O)O` (stereo unspecified), the activation in experiment [1] is -3.05%. Moreover, the Potency entry in experiment [2] and in experiment [3] was “inactive” each time.

For `CC(=O)C1(C)CCC2C3C=C(C)C4=CC(=O)CCC4(C)C3CCC21C` (stereo unspecified), the activation in experiment [1] was -17%. Besides, the Potency entry in experiment [2] and in experiment [3] was “inactive” throughout.

Turning to `C/C=C(/C)C(=O)O[C@H]1[C@H](OC(=O)/C(C)=C\C)[C@@]23C(CC1(C)C)[C@]1(CCC4[C@@]5(C)CC[C@H](O[C@@H]6O[C@H](C(=O)O)[C@@H](O)[C@H](O[C@@H]7O[C@H](CO)[C@H](O)[C@H](O)[C@H]7O[C@@H]7O[C@@H](C)[C@H](O)[C@@H](O)[C@H]7O[C@@H]7OC[C@@H](O)[C@H](O)[C@H]7O)[C@H]6O[C@@H]6O[C@H](CO)[C@H](O)[C@H](O)[C@H]6O)C(C)(C)C5CC[C@@]4(C)[C@]1(C)C[C@H]2O)O[C@H]3O` (stereo partly specified), the activation in experiment [1] is -8.93%. Moreover, the results for the activity change, negative = inhibition in experiment [2] and in experiment [3] were -1.6% [at 11.2 µM] and -5.71% [at 11.2 µM], respectively.

As for `COC(=O)C1=CO[C@@H](O[C@@H]2O[C@H](CO)[C@@H](O)[C@H](O)[C@H]2O)[C@@H]2[C@@H](C)[C@@H](OC(=O)/C=C/c3ccccc3)[C@@H](O)[C@H]12`, in experiment [1], the activation is -5.34%. For the same compound, the Potency result in experiment [2] and in experiment [3] was “inactive” each time.
